ChEMBL document CHEMBL1961873, “Compounds: GSK PKIS; Assays: Nanosyn kinase panel” (2012)

Assays:
[1] = biological target: Sphingosine kinase 1 (Homo sapiens) (UniProt Q9NYA1); settings: at 1 µM;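 also: mean SPHK1 inhibition value reported from the GSK PKIS kinase panel screen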
[2] = biological target: T1, Sphingosine kinase 2 (Homo sapiens) (UniProt Q9NRA0); settings: at 0.1 µM
T1 sequence (whole entry): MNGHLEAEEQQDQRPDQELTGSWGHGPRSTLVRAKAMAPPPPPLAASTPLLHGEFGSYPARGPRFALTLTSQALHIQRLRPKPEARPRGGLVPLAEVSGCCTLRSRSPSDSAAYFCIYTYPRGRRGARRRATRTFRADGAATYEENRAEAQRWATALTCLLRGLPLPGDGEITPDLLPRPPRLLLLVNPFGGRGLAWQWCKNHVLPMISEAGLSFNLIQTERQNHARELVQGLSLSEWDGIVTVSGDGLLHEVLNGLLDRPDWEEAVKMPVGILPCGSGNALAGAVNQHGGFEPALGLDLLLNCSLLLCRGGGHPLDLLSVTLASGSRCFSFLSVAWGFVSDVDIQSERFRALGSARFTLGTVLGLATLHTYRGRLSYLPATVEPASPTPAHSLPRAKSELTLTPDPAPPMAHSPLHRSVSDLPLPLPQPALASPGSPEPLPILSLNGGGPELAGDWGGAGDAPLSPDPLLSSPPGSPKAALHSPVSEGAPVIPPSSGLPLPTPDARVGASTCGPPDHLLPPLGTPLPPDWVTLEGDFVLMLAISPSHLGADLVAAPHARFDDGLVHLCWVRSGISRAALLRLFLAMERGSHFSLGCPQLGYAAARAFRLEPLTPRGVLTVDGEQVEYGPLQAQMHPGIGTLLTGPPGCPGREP

[3] = biological target: T1, Sphingosine kinase 2 (Homo sapiens); settings: at 1 µM
[4] = biological target: Casein kinase II subunit alpha (Homo sapiens) (UniProt P68400); settings: at 0.1 µM
Chain of Casein kinase II subunit alpha (Homo sapiens) (P68400 whole entry, looked up): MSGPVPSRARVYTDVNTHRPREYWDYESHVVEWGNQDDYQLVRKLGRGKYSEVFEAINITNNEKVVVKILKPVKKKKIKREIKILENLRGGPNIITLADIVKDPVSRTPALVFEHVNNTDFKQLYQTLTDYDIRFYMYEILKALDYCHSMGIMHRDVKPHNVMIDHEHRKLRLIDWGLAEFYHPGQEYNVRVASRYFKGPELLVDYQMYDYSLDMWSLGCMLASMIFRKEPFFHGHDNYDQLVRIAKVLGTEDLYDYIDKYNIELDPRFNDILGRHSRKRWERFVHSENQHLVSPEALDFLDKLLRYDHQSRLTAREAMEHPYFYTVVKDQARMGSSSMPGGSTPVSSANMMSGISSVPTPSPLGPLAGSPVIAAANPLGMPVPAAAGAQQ

[5] = biological target: Casein kinase II subunit alpha (Homo sapiens) (UniProt P68400); settings: at 1 µM
[6] = biological target: T2, Inhibitor of nuclear factor kappa-B kinase subunit epsilon (Homo sapiens) (UniProt Q14164); settings: at 0.1 µM
T2 sequence (whole entry): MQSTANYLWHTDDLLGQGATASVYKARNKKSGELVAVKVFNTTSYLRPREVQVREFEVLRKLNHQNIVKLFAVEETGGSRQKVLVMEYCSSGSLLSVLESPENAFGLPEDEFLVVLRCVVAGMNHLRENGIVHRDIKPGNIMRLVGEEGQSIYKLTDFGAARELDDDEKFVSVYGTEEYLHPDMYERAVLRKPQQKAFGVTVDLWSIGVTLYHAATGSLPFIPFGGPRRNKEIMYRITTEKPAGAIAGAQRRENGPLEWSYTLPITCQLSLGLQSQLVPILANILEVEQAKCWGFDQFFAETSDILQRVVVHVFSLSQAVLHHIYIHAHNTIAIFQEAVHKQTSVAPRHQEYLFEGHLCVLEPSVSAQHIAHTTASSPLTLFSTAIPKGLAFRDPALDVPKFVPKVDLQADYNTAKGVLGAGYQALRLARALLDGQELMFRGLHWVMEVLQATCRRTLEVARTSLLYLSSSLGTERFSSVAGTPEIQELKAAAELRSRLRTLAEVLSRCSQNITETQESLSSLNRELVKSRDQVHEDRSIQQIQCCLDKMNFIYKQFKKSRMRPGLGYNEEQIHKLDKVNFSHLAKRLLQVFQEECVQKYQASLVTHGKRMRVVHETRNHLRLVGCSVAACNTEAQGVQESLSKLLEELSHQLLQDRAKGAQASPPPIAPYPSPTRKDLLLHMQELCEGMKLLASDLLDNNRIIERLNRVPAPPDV

[7] = biological target: T2, Inhibitor of nuclear factor kappa-B kinase subunit epsilon (Homo sapiens); settings: at 1 µM
[8] = biological target: T3, Serine/threonine-protein kinase Nek1 (Homo sapiens) (UniProt Q96PY6); settings: at 0.1 µM
T3 sequence (whole entry): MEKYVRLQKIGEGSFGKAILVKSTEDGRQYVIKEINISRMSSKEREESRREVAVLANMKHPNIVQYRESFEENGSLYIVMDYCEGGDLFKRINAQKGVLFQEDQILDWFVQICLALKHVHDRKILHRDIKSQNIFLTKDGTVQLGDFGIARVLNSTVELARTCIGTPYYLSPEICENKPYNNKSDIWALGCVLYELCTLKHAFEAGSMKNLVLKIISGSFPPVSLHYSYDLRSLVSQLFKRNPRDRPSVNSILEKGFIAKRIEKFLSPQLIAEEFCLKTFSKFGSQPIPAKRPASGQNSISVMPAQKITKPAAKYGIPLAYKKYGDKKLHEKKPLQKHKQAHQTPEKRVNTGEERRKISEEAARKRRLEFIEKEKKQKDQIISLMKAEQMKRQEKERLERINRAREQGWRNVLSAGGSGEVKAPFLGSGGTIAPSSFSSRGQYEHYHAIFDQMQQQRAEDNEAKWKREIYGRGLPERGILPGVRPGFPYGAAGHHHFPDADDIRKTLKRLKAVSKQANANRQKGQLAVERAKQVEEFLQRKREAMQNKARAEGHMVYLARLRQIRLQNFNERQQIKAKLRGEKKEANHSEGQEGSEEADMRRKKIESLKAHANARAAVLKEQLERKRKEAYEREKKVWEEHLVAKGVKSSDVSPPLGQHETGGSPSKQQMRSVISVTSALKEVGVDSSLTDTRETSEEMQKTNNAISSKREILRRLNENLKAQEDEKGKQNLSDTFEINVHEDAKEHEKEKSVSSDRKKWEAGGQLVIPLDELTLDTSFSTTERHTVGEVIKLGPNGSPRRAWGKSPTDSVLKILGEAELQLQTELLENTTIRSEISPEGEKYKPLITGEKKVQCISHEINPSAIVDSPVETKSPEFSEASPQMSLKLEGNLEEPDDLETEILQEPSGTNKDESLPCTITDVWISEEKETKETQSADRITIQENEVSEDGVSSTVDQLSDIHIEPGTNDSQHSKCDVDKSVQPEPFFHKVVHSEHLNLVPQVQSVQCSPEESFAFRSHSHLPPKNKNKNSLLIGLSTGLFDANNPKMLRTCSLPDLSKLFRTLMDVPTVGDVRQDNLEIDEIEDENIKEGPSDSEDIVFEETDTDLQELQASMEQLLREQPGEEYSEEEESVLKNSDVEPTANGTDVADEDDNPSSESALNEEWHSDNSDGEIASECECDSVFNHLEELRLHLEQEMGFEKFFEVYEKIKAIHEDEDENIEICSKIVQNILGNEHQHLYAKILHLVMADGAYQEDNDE

[9] = biological target: T3, Serine/threonine-protein kinase Nek1 (Homo sapiens); settings: at 1 µM
[10] = biological target: T4, Serine/threonine-protein kinase Nek2 (Homo sapiens) (UniProt P51955); settings: at 0.1 µM
T4 sequence (whole entry): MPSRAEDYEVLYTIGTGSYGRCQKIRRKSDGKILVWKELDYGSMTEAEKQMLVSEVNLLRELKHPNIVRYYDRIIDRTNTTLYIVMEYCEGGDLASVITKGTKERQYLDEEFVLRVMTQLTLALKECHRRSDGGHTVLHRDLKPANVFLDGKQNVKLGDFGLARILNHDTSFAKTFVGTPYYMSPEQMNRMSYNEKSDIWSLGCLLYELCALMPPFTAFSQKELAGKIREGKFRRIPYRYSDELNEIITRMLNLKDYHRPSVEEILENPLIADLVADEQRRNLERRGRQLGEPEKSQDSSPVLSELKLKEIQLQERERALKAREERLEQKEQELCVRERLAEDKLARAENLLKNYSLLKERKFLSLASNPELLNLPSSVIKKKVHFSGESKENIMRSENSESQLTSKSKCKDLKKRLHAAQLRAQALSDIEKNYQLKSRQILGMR

[11] = biological target: T4, Serine/threonine-protein kinase Nek2 (Homo sapiens); settings: at 1 µM
[12] = biological target: Serine/threonine-protein kinase Nek6 (Homo sapiens) (UniProt Q9HC98); settings: at 0.1 µM
Chain of Serine/threonine-protein kinase Nek6 (Homo sapiens) (Q9HC98 whole entry): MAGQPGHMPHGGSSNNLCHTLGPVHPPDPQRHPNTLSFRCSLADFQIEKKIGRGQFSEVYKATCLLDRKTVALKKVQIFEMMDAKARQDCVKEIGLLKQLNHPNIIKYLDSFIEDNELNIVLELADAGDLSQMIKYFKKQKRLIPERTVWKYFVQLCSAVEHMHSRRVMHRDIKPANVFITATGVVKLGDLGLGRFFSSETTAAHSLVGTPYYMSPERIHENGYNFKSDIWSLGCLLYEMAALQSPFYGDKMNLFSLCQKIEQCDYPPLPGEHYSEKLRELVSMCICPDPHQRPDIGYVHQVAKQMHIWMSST

[13] = biological target: Serine/threonine-protein kinase Nek6 (Homo sapiens) (UniProt Q9HC98); settings: at 1 µM
[14] = biological target: Serine/threonine-protein kinase Nek7 (Homo sapiens) (UniProt Q8TDX7); settings: at 0.1 µM
Chain of Serine/threonine-protein kinase Nek7 (Homo sapiens) (Q8TDX7 whole entry, looked up): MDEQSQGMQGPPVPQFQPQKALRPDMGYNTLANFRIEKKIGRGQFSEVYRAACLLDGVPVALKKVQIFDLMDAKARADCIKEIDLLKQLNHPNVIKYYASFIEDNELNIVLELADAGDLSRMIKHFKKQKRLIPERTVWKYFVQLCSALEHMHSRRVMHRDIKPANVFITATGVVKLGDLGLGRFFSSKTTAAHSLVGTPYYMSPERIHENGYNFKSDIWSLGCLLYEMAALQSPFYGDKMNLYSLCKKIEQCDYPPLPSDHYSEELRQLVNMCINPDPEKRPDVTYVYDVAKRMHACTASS

[15] = biological target: Serine/threonine-protein kinase Nek7 (Homo sapiens) (UniProt Q8TDX7); settings: at 1 µM
[16] = biological target: T5, Serine/threonine-protein kinase Nek9 (Homo sapiens) (UniProt Q8TD19); settings: at 0.1 µM;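 also: reported value is the mean percent inhibition of NEK9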
T5 sequence (whole entry): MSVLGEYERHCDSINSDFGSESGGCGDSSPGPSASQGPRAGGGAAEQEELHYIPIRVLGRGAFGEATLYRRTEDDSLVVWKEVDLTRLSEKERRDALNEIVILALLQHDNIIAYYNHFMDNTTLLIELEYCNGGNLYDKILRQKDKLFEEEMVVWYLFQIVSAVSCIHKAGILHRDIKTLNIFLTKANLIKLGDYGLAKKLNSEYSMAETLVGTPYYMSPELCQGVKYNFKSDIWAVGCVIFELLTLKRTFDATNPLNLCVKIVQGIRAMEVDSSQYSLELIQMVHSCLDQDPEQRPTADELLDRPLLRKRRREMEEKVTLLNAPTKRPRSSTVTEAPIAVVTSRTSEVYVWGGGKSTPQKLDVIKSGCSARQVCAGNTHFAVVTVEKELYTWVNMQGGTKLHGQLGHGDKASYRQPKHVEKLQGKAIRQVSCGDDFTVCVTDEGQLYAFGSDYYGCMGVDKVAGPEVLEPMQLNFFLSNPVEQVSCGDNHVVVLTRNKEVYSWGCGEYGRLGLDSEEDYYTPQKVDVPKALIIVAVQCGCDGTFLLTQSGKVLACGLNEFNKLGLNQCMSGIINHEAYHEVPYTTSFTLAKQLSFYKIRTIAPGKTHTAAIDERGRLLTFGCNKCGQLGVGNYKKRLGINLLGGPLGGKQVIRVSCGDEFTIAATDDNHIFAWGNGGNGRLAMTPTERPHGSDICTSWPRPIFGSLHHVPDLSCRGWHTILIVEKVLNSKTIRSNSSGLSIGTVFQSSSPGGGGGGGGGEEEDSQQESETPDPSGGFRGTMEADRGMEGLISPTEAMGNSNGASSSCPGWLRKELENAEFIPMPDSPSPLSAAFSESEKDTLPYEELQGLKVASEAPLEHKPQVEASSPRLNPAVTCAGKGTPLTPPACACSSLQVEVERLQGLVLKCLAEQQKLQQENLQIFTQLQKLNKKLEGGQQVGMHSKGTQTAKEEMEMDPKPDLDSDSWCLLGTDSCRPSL

Chain of Sphingosine kinase 1 (Homo sapiens) (Q9NYA1 whole entry): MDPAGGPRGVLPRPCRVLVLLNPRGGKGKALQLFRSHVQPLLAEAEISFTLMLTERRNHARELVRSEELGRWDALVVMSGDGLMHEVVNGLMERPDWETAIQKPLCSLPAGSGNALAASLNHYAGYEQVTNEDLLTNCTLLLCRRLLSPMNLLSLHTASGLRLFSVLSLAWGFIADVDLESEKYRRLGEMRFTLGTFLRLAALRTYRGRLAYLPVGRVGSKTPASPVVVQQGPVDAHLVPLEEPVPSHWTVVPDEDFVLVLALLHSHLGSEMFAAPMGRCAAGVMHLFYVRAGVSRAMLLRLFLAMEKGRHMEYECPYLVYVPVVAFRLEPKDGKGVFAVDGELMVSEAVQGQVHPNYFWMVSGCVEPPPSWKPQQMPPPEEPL

In the case of NC(=O)c1cc(-c2ccc(F)cc2)cc(-c2ccncc2)c1N, the inhibition [1] is reported as 4.1%, the inhibition [2] is reported as 1.03% and the inhibition [3] is reported as -1.1%. For the same compound, the inhibition [4] was 3.42%, the inhibition [5] was 8.62% and the inhibition [6] was 6.05%. The inhibition [7] was 3.16%, the inhibition [8] was 1.62% and the inhibition [9] was 1.03%. The inhibition [10] was 4.7%, the inhibition [11] was 3.75% and the inhibition [12] was 4.68%. It also gave an inhibition [13] of 6.66%, an inhibition [14] of 6.78% and an inhibition [15] of 4.73%. It also gave an inhibition [16] of 7.94%.
